# Source: PubChem BioAssay (Tox21)
# Values without a mark were called inactive. Results filed as inconclusive are left out. Where a call stands in place of a potency, no number is given. Activity calls are given as the source filed them. The call rests on the fitted dose curve.
# What was measured:
# [1] = target: Acetylcholinesterase (Homo sapiens) (UniProt P22303); experiment: Acetylcholinesterase (AChE) small molecule antagonists: colormetric cell-based qHTS assay (AID 1347395); further: nearly all actives have a fitted effect of over 30% in size; further: potency means the concentration at half of the fitted maximal effect
# Sequence of Acetylcholinesterase (Homo sapiens) (P22303 whole entry, looked up): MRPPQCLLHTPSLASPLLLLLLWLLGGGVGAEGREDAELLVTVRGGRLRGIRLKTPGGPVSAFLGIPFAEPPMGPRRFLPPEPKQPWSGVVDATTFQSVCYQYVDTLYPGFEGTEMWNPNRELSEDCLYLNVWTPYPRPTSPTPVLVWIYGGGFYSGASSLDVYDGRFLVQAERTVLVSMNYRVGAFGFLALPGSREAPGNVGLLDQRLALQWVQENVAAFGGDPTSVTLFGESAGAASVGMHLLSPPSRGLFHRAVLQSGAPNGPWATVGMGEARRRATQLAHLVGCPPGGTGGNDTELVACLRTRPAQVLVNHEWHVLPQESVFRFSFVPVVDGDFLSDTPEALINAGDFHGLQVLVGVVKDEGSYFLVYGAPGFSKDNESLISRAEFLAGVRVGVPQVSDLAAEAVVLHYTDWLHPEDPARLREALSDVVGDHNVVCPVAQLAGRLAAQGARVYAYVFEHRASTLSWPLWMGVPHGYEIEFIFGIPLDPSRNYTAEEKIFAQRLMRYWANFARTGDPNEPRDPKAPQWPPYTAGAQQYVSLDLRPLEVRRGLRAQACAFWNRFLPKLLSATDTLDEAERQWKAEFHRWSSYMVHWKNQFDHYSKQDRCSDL
# Method in brief: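 Cells (SH-SY5Y, 2,000 per well) are seeded and left overnight at 37 C. Compound is added for 30 min, then DTNB and acetylthiocholine for a further 90 min at 37 C before absorbance-based thiocholine detection.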
# [2] = target: Acetylcholinesterase (Homo sapiens) (UniProt P22303); experiment: Acetylcholinesterase (AChE) small molecule antagonists: enzyme-based qHTS assay (AID 1347397); settings: Potency: AChE enzyme activity inhibition; outcome: AChE enzyme activity inhibition; further: nearly all actives have a fitted effect of over 55% in size; further: potency means the concentration at half of the fitted maximal effect
# Method in brief: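 Colorimetric DTNB readout of acetylthiocholine hydrolysis, 10 min at room temperature, after 30 min room-temperature exposure of 50 mU/mL recombinant human enzyme to compound; DMSO vehicle control.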
# [3] = target: Acetylcholinesterase (Homo sapiens) (UniProt P22303); experiment: Acetylcholinesterase (AChE) small molecule antagonists: enzyme-based qHTS assay with human liver microsomes (AID 1347399); settings: Potency: qHTS inhibition; outcome: qHTS inhibition; further: nearly all actives have a fitted effect of over 60% in size
# Method in brief: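 Recombinant human AChE (50 mU/mL in the enzyme mix) and human liver microsomes (0.25 mg/mL final) were preincubated with compound and NADPH (0.25 mg/mL final) for 30 min at 37 C. Acetylthiocholine/DTNB was then added; thiocholine was read colorimetrically after 10 min at room temperature.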
# [4] = target: Acetylcholinesterase (Homo sapiens) (UniProt P22303); experiment: Acetylcholinesterase (AChE) small molecule antagonists: fluorescence cell-based qHTS assay (AID 1347398); settings: Potency: AChE activity; outcome: AChE activity; further: nearly all actives have a fitted effect of over 50% in size
# Method in brief: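 Cellular AChE activity read as thiocholine from acetylthiocholine hydrolysis, detected by Thiolite Green fluorescence at 490/520 nm after 40 min at room temperature. Compounds were pre-incubated 30 min at 37 C on adherent SH-SY5Y cells.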
smiles,measurement,setting,value
Cc1ccc(C(=O)C(=O)O)cc1C,Potency,[1],inactive
same,Potency,[2],inactive
same,Potency,[3],inactive
CC1=C(/C=C/C(C)=C/C=C/C(C)=C/C=O)C(C)(C)CCC1,Potency,[1],inactive
same,Potency,[2],inactive
same,Potency,[3],inactive
CC(=O)[C@]1(O)Cc2c(O)c3c(c(O)c2[C@@H](O[C@H]2C[C@H](N)[C@H](O)[C@H](C)O2)C1)C(=O)c1ccccc1C3=O,Potency,[1],17.4 µM (active)
same,Potency,[2],inactive
same,Potency,[3],inactive
CN(C)CCOC1=Cc2ccccc2Sc2ccc(Cl)cc21,Potency,[1],inactive
same,Potency,[2],inactive
same,Potency,[3],inactive
C/C=C/C(=O)CC,"activity, negative = inhibition",[1],0.402% [at 23.6 µM]
same,"activity change, negative = inhibition",[2],0.0718% [at 23.6 µM]
same,"activity change, negative = inhibition",[3],-3.23% [at 23.6 µM]
NC(=O)n1c(O)c(C(=O)c2cccs2)c2cc(Cl)ccc21,Potency,[1],inactive
same,Potency,[2],inactive
same,Potency,[3],inactive
CCOc1cc(N)c(Cl)cc1C(=O)NCC1CN(Cc2ccc(F)cc2)CCO1 (stereo unspecified),Potency,[1],inactive
same,Potency,[2],inactive
same,Potency,[3],inactive
CN[C@H]1CC[C@@H](c2ccc(Cl)c(Cl)c2)c2ccccc21,Potency,[1],inactive
same,Potency,[2],inactive
same,Potency,[3],inactive
O=S(=O)(O)c1cc(S(=O)(=O)O)c2ccc3c(S(=O)(=O)O)cc(S(=O)(=O)O)c4ccc1c2c43,"activity, negative = inhibition",[1],-7.76% [at 23.6 µM]
same,"activity change, negative = inhibition",[2],-5.03% [at 23.6 µM]
same,"activity change, negative = inhibition",[3],2.76% [at 23.6 µM]
CC(C)(Cc1c[nH]c2ccccc12)NCC(O)COc1ccccc1C#N (stereo unspecified),Potency,[1],inactive
same,Potency,[2],inactive
same,Potency,[3],inactive
CCCCN(CCCC)CC(O)c1cc(Cl)cc2c1-c1ccc(Cl)cc1/C2=C/c1ccc(Cl)cc1 (stereo unspecified),Potency,[1],inactive
same,Potency,[2],inactive
same,Potency,[3],inactive
O=C(Cn1ccnc1[N+](=O)[O-])NCCO,Potency,[1],inactive
same,Potency,[2],inactive
same,Potency,[3],inactive
O=C(Cl)c1cc(C(=O)Cl)cc(C(=O)Cl)c1,Potency,[1],inactive
same,Potency,[2],inactive
same,Potency,[3],inactive
CC(C)(C)NCC(O)COc1ccc(NC(=O)NC2CCCCC2)cc1 (stereo unspecified),Potency,[1],inactive
same,Potency,[2],inactive
same,Potency,[3],inactive
CC[N+](C)(CC)CCOC(=O)C1c2ccccc2Oc2ccccc21,Potency,[1],inactive
same,Potency,[2],inactive
same,Potency,[3],inactive
Cc1ccc2c(c1)CCCN2,Potency,[1],inactive
same,Potency,[2],inactive
same,Potency,[3],inactive
CC1=C(/C=C/C(C)=C\C=C\C(C)=C\C(=O)O)C(C)(C)CCC1,Potency,[1],inactive
same,Potency,[2],inactive
same,Potency,[3],inactive
Cc1nc(-c2ccc(OCC(C)C)c(C#N)c2)sc1C(=O)O,Potency,[1],27.5 µM (active)
same,Potency,[2],inactive
same,Potency,[3],inactive
CCCCCN=C(N)N/N=C/c1c[nH]c2ccc(OC)cc12,Potency,[1],inactive
same,Potency,[2],inactive
same,Potency,[3],inactive
COc1cc(-c2ccc(N=C=O)c(OC)c2)ccc1N=C=O,Potency,[1],inactive
same,Potency,[2],inactive
same,Potency,[3],inactive
Cc1ccc(NC(=O)c2ccc(CN3CCN(C)CC3)cc2)cc1Nc1nccc(-c2cccnc2)n1,Potency,[1],inactive
same,Potency,[2],inactive
same,Potency,[3],inactive
CC(C(O)c1ccc(O)cc1)N1CCC(Cc2ccccc2)CC1 (stereo unspecified),Potency,[1],inactive
same,Potency,[2],inactive
same,Potency,[3],inactive
CCCC(C(=O)OCCN(CC)CC)(c1ccccc1)c1ccccc1,Potency,[1],inactive
same,Potency,[2],inactive
same,Potency,[3],inactive
Cc1ccsc1/C=C/C1=NCCCN1C,Potency,[1],17.4 µM (active)
same,Potency,[2],inactive
same,Potency,[3],inactive
COc1ccc(C(=O)NCc2ccc(OCCN(C)C)cc2)cc1OC,Potency,[1],6.92 µM (active)
same,Potency,[2],27.5 µM (active)
same,Potency,[3],inactive
CC(=O)CCc1ccc(O)cc1,Potency,[1],inactive
same,Potency,[2],inactive
same,Potency,[3],inactive
COCC(=O)O[C@]1(CCN(C)CCCc2nc3ccccc3[nH]2)CCc2cc(F)ccc2[C@@H]1C(C)C,Potency,[1],inactive
same,Potency,[2],inactive
same,Potency,[3],inactive
CC(C)C[P+](C)(CC(C)C)CC(C)C,Potency,[1],40.2 µM (active)
same,Potency,[2],inactive
same,Potency,[3],inactive
CCOC(=O)Nc1ccc(NCc2ccc(F)cc2)nc1N,Potency,[1],inactive
same,Potency,[2],inactive
same,Potency,[3],inactive
C[C@@H]1CC[C@H]2C(C)(C)[C@H]3C[C@@]12CC[C@@]3(C)O,Potency,[1],inactive
same,Potency,[2],inactive
same,Potency,[3],inactive
CCOc1ccc(C(=O)OCCN(CC)CC)cc1,Potency,[1],inactive
same,Potency,[2],inactive
same,Potency,[3],inactive
Cc1ccc(O)c(O)c1,Potency,[1],inactive
same,Potency,[2],inactive
same,Potency,[3],inactive
CC[C@H](C)[C@H](N)C(=O)O,Potency,[1],inactive
same,Potency,[2],inactive
same,Potency,[3],inactive
O=S1(=O)CC(Cl)(Cl)C(Cl)(Cl)C1,Potency,[1],71 µM (active)
same,Potency,[4],inactive
O=C(Nc1cccc2c(=O)cc(-c3nn[nH]n3)oc12)c1ccc(OCCCCc2ccccc2)cc1,Potency,[1],inactive
same,Potency,[2],27.5 µM (active)
same,Potency,[3],inactive
CCN(CC)CCNC(=O)COc1ccc(OC)cc1,Potency,[1],inactive
same,Potency,[2],inactive
same,Potency,[3],inactive
N=C(N)c1ccc2cc(OC(=O)c3ccc(N=C(N)N)cc3)ccc2c1,Potency,[1],27.5 µM (active)
same,outcome,[2],inactive
same,outcome,[3],inactive
CCC(=O)Oc1ccc2c(c1)CC[C@@H]1[C@@H]2CC[C@@]2(C)[C@H]1C[C@@H](OC(=O)CC)[C@@H]2OC(=O)CC,Potency,[1],inactive
same,Potency,[2],inactive
same,Potency,[3],inactive
N#CSc1ccc(N)c([N+](=O)[O-])c1,Potency,[1],inactive
same,Potency,[2],inactive
same,Potency,[3],inactive
CCc1cc(SCc2sc(-c3ccc(C(F)(F)F)cc3)nc2CN2CCN(c3ccc(OC)cc3)CC2)ccc1OCC(=O)O,Potency,[1],inactive
same,Potency,[4],inactive
CN(C)CCN1C(=O)c2ccccc2N(C)c2ccccc21,Potency,[1],inactive
same,Potency,[2],inactive
same,Potency,[3],inactive
